Measurements reported in PubChem BioAssay.
Active and inactive are the calls of the source.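 Rule for the calls, unless noted: active = compounds lowering colon cancer cell viability after pretreatment blocking the GSK3B kinase; inactive = the rest.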

How the values were obtained:
[1] = stimulators of insulin release from INS-1E, primary screen, cell-based, 5 mM glucose, NPC library (AID 1117329;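 active = compound raises insulin release from rat beta cells at 5 mM glucose, no numeric limit stated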); conditions: rat INS-1E insulin secretion, at 10 µM, stronger effect = higher value
[2] = growth inhibition of GSK3B-pretreated HCT116 cells – cell-based, CellTiter-Glo, 0.2 to 20 µM (AID 1117336); conditions: HCT116 viability after GSK3B inhibitor, at 20 µM, stronger effect = higher value
[3] = inhibition of endothelial tube formation, primary screen, imaging, VEGF stimulated, CD31 staining, tube area, NPC library (AID 1117340;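 active = compound that reduces growth-factor-driven endothelial tube area in a mixed cell culture, no cutoff stated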); conditions: VEGF-stimulated ADSC/ECFC co-culture, at 10 µM, stronger effect = higher value
[4] = GLP1 release stimulators, primary, NCI-H716, NPC library (AID 1117341;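 active = compound raises GLP1 secretion from the human gut endocrine cells, with no numeric limit stated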); conditions: NCI-H716 cells, at 10 µM, stronger effect = higher value
[5] = HCT116 colon cancer cell growth inhibition, primary screen, CellTiter-Glo luminescence, NPC library (AID 1117342;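 active = compounds that lower survival of HCT116 colon cancer cells in the luminescence readout, no numeric limit stated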); conditions: at 20 µM (top of the series)
[6] = reduced SW480 viability measured with CellTiter-Glo, NPC library, primary (AID 1117343;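 active = compounds that lower viability of the colon cancer cells in the luminescence readout, with no numeric limit stated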); conditions: CellTiter-Glo luminescence; at 20 µM (top of the series)
[7] = NPC library primary testing for decreased DLD-1 cell viability via CellTiter-Glo (AID 1117346;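 active = compounds that lower survival of DLD-1 colon cancer cells in the luminescence readout, no cutoff given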); conditions: DLD-1 viability, CellTiter-Glo luminescence; at 20 µM (top of the series)
[8] = biological target: 6-phosphogluconate dehydrogenase, decarboxylating (Homo sapiens) (UniProt P52209); experiment: inhibition of human phosphogluconate dehydrogenase – biochemical, recombinant enzyme, NADPH absorbance, primary screen (AID 1159550;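 active = at least 20% inhibition of 6-phosphogluconate dehydrogenase activity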); conditions: recombinant 6PGD, NADPH absorbance 341 nm; at 10 µM; stronger effect = higher value
6-phosphogluconate dehydrogenase, decarboxylating (Homo sapiens), sequence (P52209 whole entry, looked up): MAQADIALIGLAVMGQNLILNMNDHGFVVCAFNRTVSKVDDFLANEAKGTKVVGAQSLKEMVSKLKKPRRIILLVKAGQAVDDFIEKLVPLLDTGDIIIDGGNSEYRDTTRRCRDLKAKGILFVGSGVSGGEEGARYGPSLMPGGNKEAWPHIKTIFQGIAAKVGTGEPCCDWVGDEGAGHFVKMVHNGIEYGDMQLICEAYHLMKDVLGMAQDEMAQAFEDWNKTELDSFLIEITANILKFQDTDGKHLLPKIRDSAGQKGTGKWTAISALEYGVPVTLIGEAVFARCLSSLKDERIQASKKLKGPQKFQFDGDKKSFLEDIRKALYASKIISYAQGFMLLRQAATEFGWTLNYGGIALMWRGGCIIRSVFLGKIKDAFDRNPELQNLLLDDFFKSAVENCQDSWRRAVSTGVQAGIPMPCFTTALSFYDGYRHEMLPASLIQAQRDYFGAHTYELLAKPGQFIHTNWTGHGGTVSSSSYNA

[9] = EMT-state selective cytotoxicity in co-culture – imaging, PC-3E GFP, TEM4-18 mCherry, primary screen (AID 1345086;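 active = compounds killing one labelled cell type while sparing the other, by normalised counts and ratio limits, not self-fluorescent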;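 for all read-outs here: cells exposed to compound for 72 h before imaging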;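 for red/green cell ratio (normalised): normalised mesenchymal count divided by normalised epithelial count so high means epithelial killing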); conditions: PC-3E GFP / TEM4-18 mCherry co-culture, imaging cell counts, at 1 µM; for red/green cell ratio (normalised): actives lie on both sides, counts scaled to control wells, 1 = unselective
[10] = measured here: epithelial PC-3E GFP cell survival
[11] = measured here: mesenchymal TEM4-18 mCherry cell survival

Oc1c(I)cc(I)c2cccnc12
inactive: insulin secretion stimulation [1] 0.55% | GLP1 secretion stimulation [4] -3.1% | inhibition [8] -4.02% | red/green cell ratio (normalised) [9] 1.31
1.32: normalised cell number [9, 11]
1.01: normalised cell number [9, 10]
active: viability decrease [2] 102% | tube area decrease [3] 108% | inhibition of viability [5] 89.9% | viability decrease (inhibition) [6] 147% | viability decrease (inhibition) [7] 96.2%

Nc1nccs1
0.98: normalised cell number [9, 11]
1.25: normalised cell number [9, 10]
active: viability decrease (inhibition) [6] 66.3% | viability decrease (inhibition) [7] 10%
inactive: insulin secretion stimulation [1] -0.1% | viability decrease [2] 12.4% | tube area decrease [3] 5.4% | GLP1 secretion stimulation [4] -1% | inhibition of viability [5] 25.5% | inhibition [8] 5.79% | red/green cell ratio (normalised) [9] 0.78

CCC(Cc1c(I)cc(I)c(N)c1I)C(=O)O (stereo not given)
inactive: insulin secretion stimulation [1] 0.8% | viability decrease [2] -70.8% | tube area decrease [3] 4% | GLP1 secretion stimulation [4] 1.8% | inhibition of viability [5] 7.7% | viability decrease (inhibition) [6] 18.6% | viability decrease (inhibition) [7] -5.3% | inhibition [8] -0.317% | red/green cell ratio (normalised) [9] 1.11
1.2: normalised cell number [9, 10]
1.33: normalised cell number [9, 11]

Cc1ccnc(NS(=O)(=O)c2ccc(N)cc2)n1
1.33: normalised cell number [9, 11]
0.98: normalised cell number [9, 10]
inactive: insulin secretion stimulation [1] -0.3% | viability decrease [2] 9.35% | tube area decrease [3] -12.6% | GLP1 secretion stimulation [4] 2.1% | inhibition of viability [5] 2.4% | viability decrease (inhibition) [6] 31.8% | viability decrease (inhibition) [7] 7.5% | inhibition [8] 2.58% | red/green cell ratio (normalised) [9] 1.35

NC(=NCCCCCCN=C(N)/N=C(\N)Nc1ccc(Cl)cc1)/N=C(\N)Nc1ccc(Cl)cc1
inactive: inhibition [8] -5.13% | red/green cell ratio (normalised) [9] 1.05
0.89: normalised cell number [9, 10]
active: insulin secretion stimulation [1] 36.6% | viability decrease [2] 120% | tube area decrease [3] 111% | GLP1 secretion stimulation [4] 161% | inhibition of viability [5] 125% | viability decrease (inhibition) [6] 166% | viability decrease (inhibition) [7] 101%
0.93: normalised cell number [9, 11]

Cc1cccc(C(=O)O)c1O
0.79: normalised cell number [9, 10] | normalised cell number [9, 11]
inactive: insulin secretion stimulation [1] -1.9% | viability decrease [2] -9.8% | tube area decrease [3] 2.1% | GLP1 secretion stimulation [4] 1.9% | inhibition of viability [5] -0.1% | viability decrease (inhibition) [6] 22.1% | viability decrease (inhibition) [7] -4.5% | inhibition [8] 9.08% | red/green cell ratio (normalised) [9] 1

CCCCOc1cc(C(=O)NCCN(CC)CC)c2ccccc2n1
1.25: normalised cell number [9, 11]
inactive: insulin secretion stimulation [1] 1.6% | viability decrease [2] -47.5% | tube area decrease [3] 3.5% | GLP1 secretion stimulation [4] 7.7% | inhibition of viability [5] 45.3% | viability decrease (inhibition) [6] 49.2% | viability decrease (inhibition) [7] 29.5% | inhibition [8] -0.88% | red/green cell ratio (normalised) [9] 0.94
1.33: normalised cell number [9, 10]

O=c1cc[nH]c(=S)[nH]1
inactive: insulin secretion stimulation [1] -0.7% | viability decrease [2] -5.7% | tube area decrease [3] 11.6% | GLP1 secretion stimulation [4] -6.9% | inhibition of viability [5] 1.83% | viability decrease (inhibition) [6] -9.6% | viability decrease (inhibition) [7] -8.5% | inhibition [8] 13.5% | red/green cell ratio (normalised) [9] 0.81
1.32: normalised cell number [9, 10]
1.07: normalised cell number [9, 11]

CN(C)CCOC(=O)COc1ccc(Cl)cc1
inactive: insulin secretion stimulation [1] 1.2% | viability decrease [2] -0.8% | tube area decrease [3] -34.4% | GLP1 secretion stimulation [4] 1.2% | inhibition of viability [5] 7.1% | viability decrease (inhibition) [6] -16% | viability decrease (inhibition) [7] -7.4% | inhibition [8] 17.7% | red/green cell ratio (normalised) [9] 0.89
0.87: normalised cell number [9, 11]
0.98: normalised cell number [9, 10]

OCc1ccccc1O
0.88: normalised cell number [9, 10]
0.96: normalised cell number [9, 11]
inactive: insulin secretion stimulation [1] -0.1% | viability decrease [2] -7.2% | tube area decrease [3] 19.2% | GLP1 secretion stimulation [4] -0.3% | inhibition of viability [5] -6.03% | viability decrease (inhibition) [6] -5.8% | viability decrease (inhibition) [7] -17.8% | inhibition [8] -10.9% | red/green cell ratio (normalised) [9] 1.09

CCCCNc1ccc(C(=O)OCCN(C)C)cc1
1.07: normalised cell number [9, 10]
1.27: normalised cell number [9, 11]
inactive: insulin secretion stimulation [1] 0% | viability decrease [2] -26.9% | tube area decrease [3] 9.8% | GLP1 secretion stimulation [4] 0.3% | inhibition of viability [5] 18% | viability decrease (inhibition) [6] 47% | viability decrease (inhibition) [7] 3.1% | inhibition [8] -7.63% | red/green cell ratio (normalised) [9] 1.19

Cc1c(C(N)=O)cc([N+](=O)[O-])cc1[N+](=O)[O-]
0.91: normalised cell number [9, 10]
0.9: normalised cell number [9, 11]
inactive: insulin secretion stimulation [1] -3.2% | viability decrease [2] 13.7% | tube area decrease [3] -5.4% | GLP1 secretion stimulation [4] 2.8% | inhibition of viability [5] -20% | viability decrease (inhibition) [6] 34% | viability decrease (inhibition) [7] 19.3% | inhibition [8] -17.5% | red/green cell ratio (normalised) [9] 0.99

C/C=C/c1ccc(OC)cc1
inactive: insulin secretion stimulation [1] 1.3% | viability decrease [2] -5.7% | tube area decrease [3] 6.2% | GLP1 secretion stimulation [4] -1.8% | inhibition of viability [5] 10.8% | viability decrease (inhibition) [6] 20.9% | viability decrease (inhibition) [7] -3.2% | inhibition [8] 6.64% | red/green cell ratio (normalised) [9] 1.24
1.08: normalised cell number [9, 10]
1.34: normalised cell number [9, 11]

Cc1[nH]c(C)c(Cl)c(=O)c1Cl
inactive: insulin secretion stimulation [1] -1.1% | viability decrease [2] 10.2% | tube area decrease [3] -15.3% | GLP1 secretion stimulation [4] 0.1% | inhibition of viability [5] 6.55% | viability decrease (inhibition) [6] 29% | viability decrease (inhibition) [7] 11.2% | inhibition [8] -15% | red/green cell ratio (normalised) [9] 0.99
0.99: normalised cell number [9, 11]
1: normalised cell number [9, 10]

C[n+]1cc2c3c(ccc2c2ccc4cc5c(cc4c21)OCO5)OCO3
1.01: normalised cell number [9, 11]
inactive: insulin secretion stimulation [1] -3.7% | inhibition [8] 11.1% | red/green cell ratio (normalised) [9] 1.2
0.84: normalised cell number [9, 10]
active: viability decrease [2] 99.8% | tube area decrease [3] 104% | GLP1 secretion stimulation [4] 27.5% | inhibition of viability [5] 102% | viability decrease (inhibition) [6] 141% | viability decrease (inhibition) [7] 105%
